Screening data from PubChem.
In the library only some 2.7% were active in any assay of this set; here they are far more common.
LDHA block: inhibitors of human lactate dehydrogenase A | actives 0.15% (n = 480,000) | purified LDHA, NADH/diaphorase-resazurin fluorescence; active compounds read low | activity change, % (values are at about 110 or 230 µM) | P00338; in the data active = activity change below about -30%; inconclusive = mostly about -25% to -30%
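Human LDH5 at 2 nM final in Tris HCl pH 7.4 with 0.06 mM NADH and 0.2 mM pyruvate, reacted 5 minutes at room temperature. Remaining NADH coupled via diaphorase/resazurin; resorufin fluorescence read at 0 and 20 minutes, normalized to enzyme-free and DMSO wells.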
A549 tox: A549 cytotoxicity, counter-screen for Nrf2 inhibitors | A549 ARE-Fluc cells, CellTiter-Fluor viability, 18-24 h | Potency, µM (series often up to 46 µM), usual class: inhibitors | actives 0.16% (n = 390,000) | AID 504648
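Cytotoxicity counterscreen: CellTiter-Fluor fluorescence was measured in A549 ARE_Fluc cells after 18-24 h of compound exposure in a concentration series. The subsequent BugLite luminescent read reports ARE-luciferase activity.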
Nrf2 inh: blocks Nrf2 signaling | actives 2.1% (n = 360,000) | AID 504444 | Potency, µM (series often up to 46 µM), most hits filed as inhibitors | A549 ARE-Fluc reporter, luciferase luminescence, 18-24 h; note: nearly all actives have a fitted effect of over 60% in size
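A549 ARE_Fluc cells, 5000/well, 5% FBS OPTI-MEM; compounds in dose-response, 18-24 h at 37 °C/5% CO2; CellTiter-Fluor viability read (Ex 405/Em 525), then BugLite luciferase luminescence = Nrf2 activity.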
12-LOX inh: blocks human arachidonate 12S-lipoxygenase. AID 1671190. actives 1.1% (n = 580,000). P18054. Potency, µM (highest dose often 108 µM), most hits filed as inhibitors. purified 12hLO, xylenol orange hydroperoxide absorbance
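Purified human 12hLO at 150 nM in 25 mM Hepes, 0.01% Triton X-100, pH 7.0, preincubated 15 min at room temperature with compound. Reaction started with 40 uM arachidonic acid, 30 min at room temperature. Hydroperoxide measured by Fe-xylenol orange, 573/405 nm absorbance ratio.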
Nrf2 ARE act: activators of Nrf2 (ARE) signaling; AREc32 ARE-luciferase reporter (MCF7-derived line), luminescence, 24 h; actives 0.31% (n = 410,000); AID 624171; Potency, µM (series often up to 46.1 µM), usual class: activators; note: nearly all actives have a fitted effect of over 65% in size
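AREc32 cells carrying an ARE-driven firefly luciferase reporter were seeded at 1000 cells/well in OPTI-MEM with 5% FBS, then exposed to compound for 24 hr at 37 deg C. Luminescence was read with Steady-Glo after 30 min at RT.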
ERG-DNA inh: inhibitors of human ERG Ets domain-DNA interaction | AID 624246 | P11308 | Potency, µM (titrated, usually from 76.9 µM), actives largely listed as inhibitors | actives 0.028% (n = 370,000) | fluorescence polarization, His-ERG Ets domain / labelled DNA; active = well fitted inhibition curve with a large enough effect in the polarisation, with a control signal flat; inconclusive = small, poorly fitted or top-dose-only effect, or effect the other way, or a change in a side signal; inactive = no such curve, though single readings can be large or run the other way; the % refers to the polarisation;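 note: polarization taken with two DNA probes labelled with fluorescein and Texas red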
Target sequence (P11308 whole entry, looked up, the tested form may be a part): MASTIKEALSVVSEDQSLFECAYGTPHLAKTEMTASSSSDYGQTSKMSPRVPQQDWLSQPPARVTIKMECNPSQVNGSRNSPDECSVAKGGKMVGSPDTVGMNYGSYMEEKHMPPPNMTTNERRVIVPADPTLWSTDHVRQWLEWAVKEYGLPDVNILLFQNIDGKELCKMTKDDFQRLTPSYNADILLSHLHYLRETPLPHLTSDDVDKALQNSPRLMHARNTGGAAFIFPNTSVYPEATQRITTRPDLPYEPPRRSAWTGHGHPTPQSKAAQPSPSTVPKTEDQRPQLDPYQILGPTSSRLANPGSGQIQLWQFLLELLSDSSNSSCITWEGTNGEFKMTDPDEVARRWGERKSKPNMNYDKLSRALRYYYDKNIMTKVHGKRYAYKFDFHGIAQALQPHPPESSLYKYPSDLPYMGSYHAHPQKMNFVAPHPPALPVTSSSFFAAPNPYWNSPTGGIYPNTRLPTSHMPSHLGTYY
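His-tagged ERG Ets domain (1 uM in the protein solution; 300mM KCl, 50mM Tris-HCl, 1mM EDTA, 1mM DTT, pH 7.5) received compound, then a probe mix of 5 nM fluorescein-DNA and 100nM Texas-615-DNA. Fluorescence polarization was read for both dyes.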
Of the large screens only hits and unclear results are named; the others gave an inactive call. Unless noted, calls come from the whole dose curve; as a rule, active = well fitted curve in the direction sought with a large enough effect; inconclusive = small, poorly fitted or top-dose-only effect, or another doubt; inactive = no such curve, though single readings can be large; an effect the other way counts as inactive or inconclusive.

Cc1ccc2c(c1)C1NC(=S)NC(C)(O2)C1C(=O)Nc1ccc(Cl)cc1 (stereo not drawn)	12-LOX inh 28µM
Cc1c(C(C)(C(=O)O)c2c(C)n(C)c3ccccc23)c2ccccc2n1C	none (no result: LDHA block, A549 tox, Nrf2 inh, Nrf2 ARE act, ERG-DNA inh)
c1coc(CNc2nc3nonc3nc2NCc2ccco2)c1	Nrf2 inh 7.3µM
CCn1c(SCC(=O)N2c3ccccc3Sc3ccccc32)nnc1-c1ccco1	Nrf2 inh 23µM, 12-LOX inh inconclusive (no result: ERG-DNA inh)
CCCN1CCC(NC(=O)COc2ccc(F)cc2)CC1	none (no result: A549 tox, Nrf2 inh, Nrf2 ARE act, ERG-DNA inh)
Cc1cccc(N2CCN(C(=O)CCS(=O)(=O)c3ccc4c(c3)NC(=O)CO4)CC2)c1C	Nrf2 inh 15µM
Cc1ccc(C(=O)NCC(C)(C)CNC(=O)c2ccc(C)c(C)c2)cc1C	12-LOX inh inconclusive (no result: A549 tox, Nrf2 inh, Nrf2 ARE act, ERG-DNA inh)
COCCN1C(=O)c2ccccc2C(C(=O)Nc2cc(C)ccc2OC)C12CCCCC2 (stereo not drawn)	none (no result: LDHA block, A549 tox, Nrf2 inh, Nrf2 ARE act, ERG-DNA inh)
Cc1ccc(/C=C2\SC(=S)N(NS(=O)(=O)c3ccc(C)cc3)C2=O)cc1	12-LOX inh 35µM
O=C(NCC1CCCO1)c1cccc2c1C(=O)c1ccc(N3CCC(Cc4ccccc4)CC3)cc1S2(=O)=O (stereo not drawn)	Nrf2 inh 21µM (no result: 12-LOX inh)
COCc1cc(C)n(CC(=O)Nc2cc(C(F)(F)F)ccc2Cl)c(=O)c1C#N	none (no result: A549 tox, Nrf2 inh, Nrf2 ARE act, ERG-DNA inh)
Cc1cc(C)nc(NS(=O)(=O)c2ccc(NC(=O)c3cc(-c4ccccc4)nc4ccccc34)cc2)n1	Nrf2 inh inconclusive
CCN(CC)S(=O)(=O)c1ccc(NC(=O)Cc2nn(C)c(=O)c3ccccc23)cc1	12-LOX inh inconclusive (no result: A549 tox, Nrf2 inh, Nrf2 ARE act, ERG-DNA inh)
CC(C)=CCc1c(O)ccc2c1OC(c1ccc(O)c(O)c1)CC2=O (stereo not drawn)	12-LOX inh 28µM
Cc1[nH]c(C=O)c(C)c1C#N	none (no result: A549 tox, Nrf2 inh, Nrf2 ARE act, ERG-DNA inh)
CC(=O)Nc1ccc(NS(=O)(=O)c2ccc3c(c2)oc(=O)n3C)cc1	12-LOX inh 8.9µM
CCCC(O)(c1ccc(Cl)cc1)C(CN1CCOCC1)c1ccc(Cl)cc1 (stereo not drawn)	Nrf2 inh 18µM, 12-LOX inh inconclusive
O=C1/C(=C/c2ccco2)SC(=S)N1c1cccnc1	12-LOX inh 40µM, Nrf2 ARE act inconclusive
Cc1ccc(-n2ncc(C(=O)NCc3ccc4c(c3)OCO4)c2C2CCN(C(=O)OC(C)(C)C)CC2)cc1C	Nrf2 inh 18µM
C#CCSc1nnc(-c2cccc3ccccc23)o1	Nrf2 ARE act 11µM
CCc1c(C)nc2n(c1=O)CN(CCCN1CCOCC1)CN2c1ccccc1OC	none (no result: A549 tox, Nrf2 inh, Nrf2 ARE act, ERG-DNA inh)
CN(CC(=O)Nc1cccc2ccccc12)C(=O)CSc1nccn1-c1cccc(F)c1	12-LOX inh inconclusive (no result: A549 tox, Nrf2 inh, Nrf2 ARE act, ERG-DNA inh)
O=c1cc(CSc2nnc(-c3cccs3)n2Cc2ccccc2)nc2sc3ccccc3n12	Nrf2 inh 26µM
O=C(CSc1nnc(C2CC2)n1Cc1ccccc1)c1ccccc1	12-LOX inh inconclusive (no result: A549 tox, Nrf2 inh, Nrf2 ARE act, ERG-DNA inh)
Cc1nnc(SCc2nnc(-c3ccc(F)cc3)o2)n1-c1ccccc1	12-LOX inh inconclusive (no result: A549 tox, Nrf2 inh, Nrf2 ARE act, ERG-DNA inh)
CN(C)c1cccc(C(=O)NC(c2ccccc2)c2ccccc2)c1	12-LOX inh inconclusive (no result: A549 tox, Nrf2 inh, Nrf2 ARE act, ERG-DNA inh)
Cc1cccc(N(CC(O)CN2CCCC2)S(=O)(=O)c2ccccc2)c1 (stereo not drawn)	none
COc1cc(C2C(C#N)=C(N)Oc3n[nH]c(C)c32)ccc1OCc1c(F)cccc1Cl (stereo not drawn)	none (no result: A549 tox, Nrf2 inh, Nrf2 ARE act, ERG-DNA inh)
Cc1ccc(C)c(CN2C(=O)c3ccccc3S(=O)c3ccc(C(=O)N4CCC(C)CC4)cc32)c1 (stereo not drawn)	none
O=C(CCSc1ccc(Br)cc1)c1ccc(O)cc1	Nrf2 inh inconclusive, Nrf2 ARE act 15.8µM
CCNc1ccnc(NC2CCCc3c2cnn3-c2ccc(C)c(C)c2)n1 (stereo not drawn)	none (no result: LDHA block, A549 tox, Nrf2 inh, Nrf2 ARE act, ERG-DNA inh)
O=C(/C=C/c1ccco1)OCC(=O)C12CC3CC(CC(C3)C1)C2	12-LOX inh 40µM (no result: A549 tox, Nrf2 inh, Nrf2 ARE act, ERG-DNA inh)
Cc1nn(-c2ccccc2)c2sc(C(=O)NC3CCN(Cc4ccccc4)CC3)cc12	none (no result: A549 tox, Nrf2 inh, Nrf2 ARE act, ERG-DNA inh)
c1ccc(OCCN2CCC(c3nc4ccccc4s3)CC2)cc1	12-LOX inh 5µM (no result: A549 tox, Nrf2 inh, Nrf2 ARE act, ERG-DNA inh)
Cc1ccc(-c2cc(C(F)F)n3nc(C)c(Br)c3n2)cc1	LDHA block -34 (no result: A549 tox, Nrf2 inh, Nrf2 ARE act, ERG-DNA inh)
CCCCCCCCCNC(=O)c1nccnc1N	none (no result: A549 tox, Nrf2 inh, Nrf2 ARE act, ERG-DNA inh)
Cc1ccc(CN2C(=O)C(=O)c3cc(Br)cc(C)c32)cc1	12-LOX inh 14µM
CC(C)(C)C(=O)N1CCN(c2ccnc3cc(Cl)ccc23)CC1	Nrf2 inh 8.2µM
Cc1cc(Nc2cccc(Cl)c2)nc2ccc(NC(=O)C3CCC(C)CC3)cc12 (stereo not drawn)	12-LOX inh inconclusive (no result: A549 tox, Nrf2 inh, Nrf2 ARE act, ERG-DNA inh)
